One assay has as its target Albumin (Bos taurus) (UniProt P02769). The assay is described as follows: compounds binding labelled BSA control protein – biochemical, small-molecule microarray, Alexa647 label, 635/667 nm fluorescence, artefact control for SMM control protein annotation, profiling panel (AID 1118).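 Note: score merges 667 nm emission intensity and signal-to-noise per printed compound spot.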 To be noted: BSA-A647 binding, fluorescence 635 nm, higher = more signal.
Assay [1] is described as follows: probe aXIP binding to arrayed compounds – biochemical, NeuroSMM set, 635/667 nm fluorescence, primary screen (AID 1119).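 Note: probe is the protein aXip251-270 applied at 1 µg/mL to compound-printed slides; binding of probe to printed compounds measured as 667 nm fluorescence plus signal to noise.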 To be noted: small-molecule microarray, higher = more signal, called active from +8 up or from −8 down.
Assay [2] can be described thus: probe aNOTCH3 binding on compound microarray – biochemical, small-molecule microarray, 635/667 nm fluorescence, primary screen (AID 1120).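 Note: probe is a biotin-tagged antibody raised against NOTCH3 rather than NOTCH3 protein; score merges spot fluorescence near 667 nm with spot signal to noise.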 To be noted: higher = more signal.
Assay [3] is described as follows: probe aNOTCH2 binding on compound microarray – biochemical, small-molecule microarray, 635/667 nm fluorescence, primary screen (AID 1121).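 Note: score merges feature fluorescence read at 667 nm with its signal to noise.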 To be noted: higher = more signal.
Assay [4] addresses Carbonic anhydrase 2 (Homo sapiens) (UniProt P00918). Briefly: compounds binding carbonic anhydrase 2 – biochemical, small-molecule microarray, Alexa647-labelled CAII, profiling panel (AID 1122). The following applies: CAII-A647 binding fluorescence, higher = more signal.
A short description of assay [5]: COS7 lysate on small-molecule microarray, probe aHis, 635 nm (AID 1123).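 Note: z-score combines 667nm fluorescence intensity with signal-to-noise per printed compound spot.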 To be noted: COS7 cell lysate, fluorescence, higher = more signal.
Assay [6] is described as follows: probe aLAP1 signal on lysate-treated microarray – cell lysate, small-molecule microarray, COS7 lysate, primary screen (AID 1124).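 Note: lysate comes from COS7 cells expressing LAP1 and is applied at 0.3 µg/mL; score merges spot fluorescence near 667 nm with signal-to-noise over triplicate slides.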 To be noted: probe aLAP1, fluorescence, higher = more signal.
The next assay relates to Sam68 (KHDRBS1). Briefly: compounds binding KHDRBS1 protein – biochemical, small-molecule microarray, 635 nm fluorescence, primary screen (AID 1125).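 Note: score merges 667 nm channel intensity with signal to noise over triplicate slides.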 The following applies: higher = more signal.
Assay [7] has as its system Chordin-like protein 2 (CHRDL2). Briefly: compounds binding chordin-like 2 – biochemical, small-molecule microarray, 635 nm fluorescence, primary screen (AID 1126).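 Note: printed compound slides probed with Chrdl2 protein at 4 µg/mL for 1 h at 4 C; score merges 667 nm emission intensity with signal to noise over three replicate slides.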 The following applies: fluorescence 635 nm, higher = more signal.
Assay [8] concerns the target Concanavalin-A (Canavalia ensiformis) (UniProt P02866). The assay is described as follows: compounds binding concanavalin A lectin – biochemical, small-molecule microarray, Alexa647 label, 635 nm, artefact control for SMM control protein annotation, primary screen (AID 1127).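 Note: z combines 667 nm emission intensity with signal-to-noise across three replicate slides.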 To be noted: ConA-A647 binding fluorescence, higher = more signal.
Assay [9] can be described thus: compounds binding Alexa647 anti-His antibody – biochemical, small-molecule microarray, 635 nm fluorescence, artefact control for SMM control protein annotation, primary screen (AID 1128).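 Note: score merges feature fluorescence with signal-to-noise for each printed compound spot.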 The following applies: higher = more signal.
The subject of assay [10] is Human papillomavirus type 1a E7 protein (residues 1-88). The assay is described as follows: HPV1a E7 small-molecule binders, primary screen, biochemical, small-molecule microarray, residues 1-88, 635 nm (AID 1129). The following applies: small-molecule microarray binding, fluorescence 635 nm; higher = more signal.
Assay [11] deals with Focal adhesion kinase 1 (Homo sapiens) (UniProt Q05397). Briefly: PTK2 protein binding on printed compound slides – biochemical, small-molecule microarray, 635/667 nm fluorescence, BSA, DTT, primary screen (AID 1130).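 Note: composite of spot emission at 667 nm and signal to noise over triplicate slides.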 To be noted: 635 nm fluorescence, higher = more signal.
Focal adhesion kinase 1 (Homo sapiens), sequence (Q05397 whole entry, looked up): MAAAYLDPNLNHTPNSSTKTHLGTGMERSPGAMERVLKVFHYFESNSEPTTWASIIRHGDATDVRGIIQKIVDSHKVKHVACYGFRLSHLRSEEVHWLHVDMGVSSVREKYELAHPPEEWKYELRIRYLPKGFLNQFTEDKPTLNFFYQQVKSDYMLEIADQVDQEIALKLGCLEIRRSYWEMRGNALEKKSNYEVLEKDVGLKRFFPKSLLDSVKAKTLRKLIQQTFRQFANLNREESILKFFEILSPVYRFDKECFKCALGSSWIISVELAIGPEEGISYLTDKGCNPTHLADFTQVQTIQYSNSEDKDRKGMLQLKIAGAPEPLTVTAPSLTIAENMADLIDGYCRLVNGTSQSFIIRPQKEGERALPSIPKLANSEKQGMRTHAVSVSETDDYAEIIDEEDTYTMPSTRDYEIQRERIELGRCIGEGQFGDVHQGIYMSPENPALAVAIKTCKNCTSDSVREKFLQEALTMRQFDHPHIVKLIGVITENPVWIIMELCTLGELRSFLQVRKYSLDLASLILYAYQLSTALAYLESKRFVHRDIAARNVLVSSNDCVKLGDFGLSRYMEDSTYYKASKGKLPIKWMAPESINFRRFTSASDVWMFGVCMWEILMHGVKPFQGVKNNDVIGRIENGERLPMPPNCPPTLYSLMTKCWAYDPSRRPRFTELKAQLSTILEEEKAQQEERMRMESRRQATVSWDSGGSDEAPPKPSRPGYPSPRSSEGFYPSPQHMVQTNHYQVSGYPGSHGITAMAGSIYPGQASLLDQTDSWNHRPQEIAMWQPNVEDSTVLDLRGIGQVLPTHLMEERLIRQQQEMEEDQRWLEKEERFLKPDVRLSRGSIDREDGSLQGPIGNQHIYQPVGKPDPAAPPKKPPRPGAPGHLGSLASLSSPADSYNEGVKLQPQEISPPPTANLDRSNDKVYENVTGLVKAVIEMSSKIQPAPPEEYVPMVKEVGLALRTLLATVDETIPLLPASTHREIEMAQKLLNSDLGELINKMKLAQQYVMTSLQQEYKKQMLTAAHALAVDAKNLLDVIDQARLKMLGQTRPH
For assay [12], the system named is Fibrinogen (Alexa647-labelled). Briefly: Alexa647-fibrinogen binding to printed small molecules – biochemical, small-molecule microarray, 635/667 nm fluorescence, artefact control for SMM control-protein annotation, profiling panel (AID 1131).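 Note: z-score merges 667 nm fluorescence with per-spot signal-to-noise over triplicate slides.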 The following applies: fibrinogen-A647 binding fluorescence, higher = more signal.
The target in assay [13] is Follistatin (Homo sapiens) (UniProt P19883). The assay is described as follows: FST protein binding to printed compounds – biochemical, small-molecule microarray, 635/667 nm fluorescence, primary screen (AID 1132). To be noted: 635 nm fluorescence, higher = more signal.
Follistatin (Homo sapiens), sequence (P19883 whole entry, looked up): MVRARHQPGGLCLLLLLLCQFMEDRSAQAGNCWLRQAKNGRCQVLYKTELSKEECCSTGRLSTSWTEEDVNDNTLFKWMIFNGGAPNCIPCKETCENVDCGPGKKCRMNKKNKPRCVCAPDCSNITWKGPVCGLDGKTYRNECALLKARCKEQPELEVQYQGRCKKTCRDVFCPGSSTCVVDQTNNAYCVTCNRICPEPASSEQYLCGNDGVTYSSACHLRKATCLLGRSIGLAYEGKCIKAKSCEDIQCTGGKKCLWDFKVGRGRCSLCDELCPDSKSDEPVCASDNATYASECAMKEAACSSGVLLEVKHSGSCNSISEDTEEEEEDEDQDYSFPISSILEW
The target in assay [14] is Fibroblast growth factor 2 (Homo sapiens) (UniProt P09038). Briefly: basic fibroblast growth factor binding to printed compounds – biochemical, small-molecule microarray, 635/667 nm fluorescence, primary screen (AID 1133). To be noted: FGF2, fluorescence 635/667, higher = more signal.
Fibroblast growth factor 2 (Homo sapiens), sequence (P09038 whole entry, looked up): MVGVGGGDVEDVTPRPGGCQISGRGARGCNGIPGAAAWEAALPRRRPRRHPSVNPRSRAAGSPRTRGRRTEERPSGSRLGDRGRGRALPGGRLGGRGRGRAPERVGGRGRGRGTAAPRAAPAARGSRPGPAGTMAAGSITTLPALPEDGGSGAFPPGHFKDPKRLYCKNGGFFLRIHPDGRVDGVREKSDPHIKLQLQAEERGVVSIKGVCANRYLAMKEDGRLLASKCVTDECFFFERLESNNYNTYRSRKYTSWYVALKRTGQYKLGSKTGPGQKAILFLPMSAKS
Assay [15] in a line: JC-1 mitochondrial potential readout, lung cancer cells – cell-based, A549, JC-1 fluorescence, basal, 24 h, 100 nL, profiling panel (AID 1138).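 Note: A549 lung adenocarcinoma cells under basal conditions with no added stimulus; test concentration not given here.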 To be noted: higher = more signal.
For the next assay, the system named is Lefty1. The assay is described as follows: Lefty1 protein binding to printed compounds – biochemical, small-molecule microarray, 635/667 nm fluorescence, primary screen (AID 1139). The following applies: fluorescence 635/667, higher = more signal.
For assay [16], the system named is wheat germ agglutinin (Triticum aestivum), Alexa647-labelled. Briefly: Alexa647-WGA lectin binding to printed small molecules – biochemical, small-molecule microarray, 635/667 nm fluorescence, artefact control for SMM control-protein annotation, profiling panel (AID 1140).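 Note: score merges 667 nm feature emission with signal to noise over triplicate slides.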 To be noted: WGA-A647 binding, 635 nm fluorescence, higher = more signal.
Assay [17] addresses Luciferin 4-monooxygenase (Photinus pyralis) (UniProt P08659). The assay is described as follows: inhibition of purified Photinus pyralis luciferase – biochemical, luminescence, purified enzyme, 2006 set, primary screen (AID 1141).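 Note: cell-free assay with purified firefly luciferase at 100 ng per well in PBS; test concentration not given here.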 To be noted: purified firefly luciferase, SteadyGlo luminescence, 30 min; higher = more signal, called active from +8 up or from −8 down.

Calls of active or inactive are those of the source.

Luciferin 4-monooxygenase (Photinus pyralis), sequence (P08659 whole entry, looked up): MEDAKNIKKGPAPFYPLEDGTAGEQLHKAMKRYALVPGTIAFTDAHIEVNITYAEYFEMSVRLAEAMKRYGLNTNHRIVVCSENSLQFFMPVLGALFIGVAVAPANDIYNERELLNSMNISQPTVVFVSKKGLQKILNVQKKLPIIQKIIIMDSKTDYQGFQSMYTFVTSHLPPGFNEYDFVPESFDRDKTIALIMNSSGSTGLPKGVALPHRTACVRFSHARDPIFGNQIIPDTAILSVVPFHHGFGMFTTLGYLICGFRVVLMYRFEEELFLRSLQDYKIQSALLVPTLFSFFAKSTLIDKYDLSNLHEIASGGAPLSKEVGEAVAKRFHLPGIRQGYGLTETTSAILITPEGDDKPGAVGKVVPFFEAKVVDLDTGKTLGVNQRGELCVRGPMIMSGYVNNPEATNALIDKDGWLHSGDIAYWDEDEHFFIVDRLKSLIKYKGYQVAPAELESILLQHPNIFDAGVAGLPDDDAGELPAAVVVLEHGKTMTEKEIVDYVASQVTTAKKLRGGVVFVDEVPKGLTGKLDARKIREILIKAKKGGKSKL
Concanavalin-A (Canavalia ensiformis), sequence (P02866 whole entry, looked up): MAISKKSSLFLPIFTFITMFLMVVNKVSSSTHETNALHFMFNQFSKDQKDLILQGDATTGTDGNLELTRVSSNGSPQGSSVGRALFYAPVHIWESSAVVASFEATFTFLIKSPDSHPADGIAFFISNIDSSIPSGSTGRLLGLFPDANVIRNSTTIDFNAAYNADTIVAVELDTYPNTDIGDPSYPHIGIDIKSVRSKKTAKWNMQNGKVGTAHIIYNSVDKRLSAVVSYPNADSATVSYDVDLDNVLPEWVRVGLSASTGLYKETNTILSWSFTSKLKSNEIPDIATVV
Albumin (Bos taurus), sequence (P02769 whole entry, looked up): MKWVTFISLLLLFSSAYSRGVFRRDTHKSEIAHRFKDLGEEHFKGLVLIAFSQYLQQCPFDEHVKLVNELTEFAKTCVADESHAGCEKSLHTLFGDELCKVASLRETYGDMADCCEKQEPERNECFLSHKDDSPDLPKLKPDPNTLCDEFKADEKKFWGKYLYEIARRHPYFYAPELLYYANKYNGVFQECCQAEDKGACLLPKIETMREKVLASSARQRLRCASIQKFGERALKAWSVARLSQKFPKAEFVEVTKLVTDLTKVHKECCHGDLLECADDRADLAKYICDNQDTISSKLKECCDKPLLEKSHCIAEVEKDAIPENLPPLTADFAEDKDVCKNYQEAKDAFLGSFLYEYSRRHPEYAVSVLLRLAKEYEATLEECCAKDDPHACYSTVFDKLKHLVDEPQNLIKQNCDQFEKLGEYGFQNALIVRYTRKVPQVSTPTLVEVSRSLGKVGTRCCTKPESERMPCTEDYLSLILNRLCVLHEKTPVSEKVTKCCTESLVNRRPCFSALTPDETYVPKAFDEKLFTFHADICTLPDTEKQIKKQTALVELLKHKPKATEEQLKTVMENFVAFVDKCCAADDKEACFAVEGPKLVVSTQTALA

As to `COc1ccc(C(=O)Nc2ccc(CN3C(=O)[C@@]4(O[C@@H](CCn5cc(CCO)nn5)[C@H]([Si](C)(C)c5ccc(OC)cc5)[C@H]4C)c4ccccc43)cc2)cc1`, the composite z-score is 0.264 with Albumin (Bos taurus); 0.0276 in [2]; -0.0895 in assay [3]; 0.348 in assay [4]; 0.822 in [5]; 0.116 in [6]. In addition, the composite z-score in the assay on Sam68 (KHDRBS1) came to 1.32; in [7] it was 0.919; in assay [8], 1.09; in assay [9], 1.17; in assay [10], 1.17; in assay [11] it was 0.749. The composite z-score in assay [12] was 0.874; in assay [13], 1.35; in assay [14], 1.21; with Lefty1, 1.1; in [16] it was 0.522. In assay [1], the composite Z-score is 0.32 (inactive). The z-score in [15] is -0.326; in [17], -0.162 (inactive).
Take `COc1ccc([Si](C)(C)[C@@H]2[C@@H](CC(=O)N3CCC[C@H]3CO)O[C@]3(C(=O)N(Cc4ccc(N5CCOC5=O)cc4)c4ccccc43)[C@H]2C)cc1`: the composite z-score with Albumin (Bos taurus) is 0.746; in [2] it was -0.0362; in assay [3], -0.136; in assay [4], 0.408; in assay [5], 1.02; in assay [6], 0.373. The composite z-score came to 1.31 with Sam68 (KHDRBS1); 0.509 in [7]; 0.884 in [8]; 1.02 in [9]; 0.783 in assay [10]; 0.939 in [11]. The composite z-score in assay [12] turned out to be 0.867; in [13], 0.441; in [14], 0.672; with Lefty1, 0.646; in assay [16], 0.471. Moreover, in assay [1], the composite Z-score was 0.408 (inactive). The z-score is 0.735 in assay [15] and -1.83 (inactive) in [17].
Turning to `CC(C)(C)N1CC=CC23O[C@@H]4C=CCOC(=O)[C@@H]4[C@H]2C(=O)N(CCO)[C@@H]3C1=O` (stereo not given in full), the composite z-score was 0.439 with Albumin (Bos taurus); -0.446 in assay [2]; -0.196 in assay [3]; 0.671 in assay [4]; 1.95 in assay [5]; -0.719 in assay [6]. For the same molecule, the composite z-score in the assay with Sam68 (KHDRBS1) was -0.738; in assay [7] it was -2.63; in assay [8] it was -0.634; in assay [9] it was 1.6; in assay [10] it was -0.539; in assay [11] it was -0.747. Also, the composite z-score in [12] is -2.09; in [13], -0.262; in assay [14] it was -1.36; with Lefty1, -0.0106; in [16], -0.155. For the same molecule, the composite Z-score in [1] is 0.256 (inactive). Moreover, the z-score in assay [15] was 0.257; in [17], -0.387 (inactive).
For the molecule `COc1ccc(CCNC(=O)[C@@H]2c3ccccc3C(=O)N(Cc3ccccc3OC)[C@H]2c2ccc(CO)cc2)cc1`, the composite z-score was 0.454 with Albumin (Bos taurus); -0.176 in assay [2]; -0.0068 in [3]; 0.533 in [4]; 1.59 in [5]; 0.886 in assay [6]. In addition, the composite z-score is 1.28 in the assay on Sam68 (KHDRBS1); -0.246 in assay [7]; 0.792 in assay [8]; 1.71 in [9]; 1.15 in [10]; 0.347 in assay [11]. The composite z-score turned out to be 0.406 in assay [12]; 0.674 in [13]; 1.02 in assay [14]; 0.0605 with Lefty1; 0.655 in [16]. The composite Z-score in [1] is 0.511 (inactive). The z-score in [15] is 0.84; in assay [17] it was 0.256 (inactive).
For `CCCCCC1=C2CNC(Cc3ccccc3)(C(=O)OC)C=C2C(C)C1=O` (stereo not given), the composite z-score with Albumin (Bos taurus) amounted to 0.638; in assay [2], 0.183; in [3], 0.0878; in [4], 0.648; in [5], 2.17; in assay [6], 0.984. Moreover, the composite z-score in the assay with Sam68 (KHDRBS1) is -0.49; in [7], -1.52; in [8] it was -0.86; in assay [9], 1.01; in assay [10], 0.515; in assay [11], 0.563. Besides, the composite z-score in assay [12] was 0.837; in assay [13], -0.216; in assay [14], -0.871; in the assay on Lefty1, -0.849; in assay [16], 0.0953. For the same molecule, the composite Z-score in assay [1] was 0.881 (inactive). Also, the z-score in [15] is 1.04; in [17], 0.423 (inactive).
For `COC(=O)[C@@]1(Cc2ccc(F)cc2)[C@H]2c3cc(C(=O)N(C)C)n(C)c3C[C@H]2CN1C(=O)c1ccccc1`, the composite z-score in the assay with Albumin (Bos taurus) was determined as 0.637; in [2], 0.224; in [3], 0.352; in assay [4], 0.777; in assay [5], 1.37; in assay [6], 0.33. In addition, the composite z-score in the assay on Sam68 (KHDRBS1) is -0.333; in [7], -0.401; in [8], 0.768; in assay [9], 2.58; in [10], 0.372; in assay [11], 0.154. For the same molecule, the composite z-score in assay [12] was -0.0862; in assay [13] it was -0.524; in [14] it was 0.263; with Lefty1, -0.795; in assay [16] it was 0.229. The composite Z-score in assay [1] was 0.343 (inactive). The z-score is 0.239 in assay [15] and 0.053 (inactive) in [17].
As for `COC(=O)[C@@]1(Cc2ccc(F)cc2)[C@H]2c3cc(C(=O)N4CCCC4)n(Cc4cc(F)cc5c4OCOC5)c3C[C@H]2CN1C(=O)c1ccccc1`, the composite z-score is 0.892 with Albumin (Bos taurus); 0.0925 in assay [2]; 0.0266 in assay [3]; -0.0414 in [4]; -0.203 in assay [5]; -0.669 in assay [6]. Besides, the composite z-score was -0.349 in the assay on Sam68 (KHDRBS1); -0.631 in assay [7]; 1.07 in assay [8]; 1.93 in [9]; -0.0867 in assay [10]; -0.225 in assay [11]. The composite z-score in [12] is 0.947; in assay [13], 0.906; in [14] it was -0.796; in the assay with Lefty1, 0.348; in assay [16], 0.755. Further, the composite Z-score in assay [1] was 0.364 (inactive). In addition, the figures for the z-score in assay [15] and in assay [17] were 1.8 and 2.74 (inactive), respectively.
`O=C(NCc1ccc(F)cc1)[C@H]1C[C@H]2C(=O)N3CCC[C@H]3C(=O)N2[C@H]1c1ccc(O)cc1`: the composite z-score is -1.3 with Albumin (Bos taurus); -0.303 in assay [2]; -0.198 in [3]; -0.0109 in assay [4]; -0.136 in [5]; 1.09 in assay [6]. Also, the composite z-score is -0.732 in the assay with Sam68 (KHDRBS1); 0.857 in assay [7]; 0.72 in assay [8]; -0.279 in assay [9]; -0.825 in assay [10]; -0.753 in assay [11]. Further, the composite z-score is 0.137 in [12]; 0.699 in assay [13]; 0.75 in assay [14]; -0.557 in the assay on Lefty1; -0.554 in assay [16]. Further, in assay [1], the composite Z-score was 0.081 (inactive). The values for the z-score in [15] and in [17] were -0.0591 and -0.0877 (inactive), respectively.
For `COC(=O)C1(Cc2ccccc2)C=C2C(=C(C)C(=O)C2C)CN1` (stereo not given), the composite z-score was -0.0396 with Albumin (Bos taurus); 0.0203 in [2]; 0.197 in [3]; 0.742 in assay [4]; 2.62 in assay [5]; 0.578 in assay [6]. Also, the composite z-score is -0.674 with Sam68 (KHDRBS1); 0.46 in assay [7]; -0.634 in assay [8]; 1.21 in assay [9]; 0.732 in [10]; 0.296 in assay [11]. Besides, the composite z-score in assay [12] is 0.775; in assay [13] it was 0.714; in assay [14], -0.298; with Lefty1, -0.104; in assay [16] it was 0.622. In addition, the composite Z-score in [1] is 0.877 (inactive). Further, the results for the z-score in assay [15] and in assay [17] were 1.47 and -0.112 (inactive), respectively.
